As usually defined, the AC50 is the concentration giving half of the maximal activity seen.

Results on 20 compounds are retold here after PubChem BioAssay (EPA / NIEHS).

Records with an inconclusive call do not appear. The source made the active and inactive calls. The calls were made as follows, unless noted: active = hit-call score of the fitted dose curve at least 0.9, where 1 is the maximum; inactive = score below 0.9.

The first assay is described as follows: CCTE_Simmons_MITO_inhib_resp_rate: CCTE's HepG2 Seahorse XF Respirometric Screening Assay at Inhibited Respiratory State [full ETC block], Simmons Lab (AID 2284006). The following applies: actives raise or lower the signal. In outline: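 Compound injected onto HepG2 cells (125 nM–100 uM final, 7 points); FCCP then rotenone/antimycin A added. Oxygen consumption read every 6 min (3 min mix, 3 min measure) for 72 min. Inhibited-state OCR fitted against DMSO.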
As for `Oc1ccc(Cl)cc1Cc1ccccc1`, the call was inactive.
`N#Cc1c(Cl)c(Cl)c(Cl)c(C#N)c1Cl`: the compound was called inactive.
For `O=C(O)CCCOc1ccc(Cl)cc1Cl`, the compound was classed as inactive.
With `CC[C@H](C)[C@H]1O[C@]2(C=C[C@@H]1C)C[C@@H]1C[C@@H](C/C=C(\C)[C@@H](O[C@H]3C[C@H](OC)[C@@H](O[C@H]4C[C@H](OC)[C@@H](O)[C@H](C)O4)[C@H](C)O3)[C@@H](C)/C=C/C=C3\CO[C@@H]4[C@H](O)C(C)=C[C@@H](C(=O)O1)[C@]34O)O2` (tested in a mixture with another compound), the compound was called inactive.
`CCC(C)(NC(=O)c1cc(Cl)c(C)c(Cl)c1)C(=O)CCl` (stereo not given): the result was inactive.
As to `CCC(C)Nc1c([N+](=O)[O-])cc(C(C)(C)C)cc1[N+](=O)[O-]` (stereo not given), the compound was called inactive.
Consider `CCOCN(C(=O)CCl)c1c(C)cccc1CC`, for which the compound was classed as inactive.
Still for that read-out and setting: the result for `C#CCN1C(=O)COc2cc(F)c(N3C(=O)C4=C(CCCC4)C3=O)cc21` reads “inactive”; that for `CC(C)(C)C(O)/C(=C\c1ccc(Cl)cc1Cl)n1cncn1` (stereo not given), “inactive”.
For `CCOC1Oc2ccc(OS(C)(=O)=O)cc2C1(C)C` (stereo not given), the AC50 was 33900 nM (active).
For the compound `Oc1cc(Cl)ccc1Oc1ccc(Cl)cc1Cl`, the compound was called inactive.
On to `O=C(O)COc1ccc(Cl)cc1Cl`, for which the outcome was inactive.
As for `CC1(c2ccc(Oc3ccccc3)cc2)OC(=O)N(Nc2ccccc2)C1=O` (stereo not given), the result was inactive.
On to `CCCN(CCOc1c(Cl)cc(Cl)cc1Cl)C(=O)n1ccnc1`, for which the compound was classed as inactive.
With `COP(=S)(OC)Oc1ccc([N+](=O)[O-])cc1`, the outcome was inactive.

A further assay is described as follows: CCTE_Simmons_MITO_viability: CellTiter-Glo Viability Assessment for CCTE's HepG2 Seahorse XF Respirometric Screening Assay [post-hoc], Simmons Lab (AID 2284007; active = hit-call score of the fitted dose curve at least 0.9, where 1 is the maximum;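 as to AC50: cells exposed to chemical for 90 min before the ATP read; actives lower ATP signal relative to DMSO baseline meaning reduced viability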).
Conditions: not given
In outline: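 After the Seahorse oxygen-consumption sequence (basal, FCCP, rotenone/antimycin A; 72 min total), HepG2 viability was scored as ATP content by bioluminescence. Chemicals ran at seven concentrations up to 100 uM final for 90 min.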
For orientation: In ATP-based viability assays light output follows the ATP content of the culture.
As for `Oc1ccc(Cl)cc1Cc1ccccc1`, the result was inactive.
Turning to `N#Cc1c(Cl)c(Cl)c(Cl)c(C#N)c1Cl`, the AC50 is 20000 nM (active).
Consider `CCC(C)Nc1c([N+](=O)[O-])cc(C(C)(C)C)cc1[N+](=O)[O-]` (stereo not given), for which the call was inactive.
`CCOCN(C(=O)CCl)c1c(C)cccc1CC`: the compound was classed as inactive.
On to `C#CCN1C(=O)COc2cc(F)c(N3C(=O)C4=C(CCCC4)C3=O)cc21`, for which the outcome was inactive.
Turning to `CC(C)(C)C(O)/C(=C\c1ccc(Cl)cc1Cl)n1cncn1` (stereo not given), the call was inactive.
Regarding `CCOC1Oc2ccc(OS(C)(=O)=O)cc2C1(C)C` (stereo not given), the compound was classed as inactive.
For `Oc1cc(Cl)ccc1Oc1ccc(Cl)cc1Cl`, the outcome was inactive.
Same read-out and setting: the result for `CC1(c2ccc(Oc3ccccc3)cc2)OC(=O)N(Nc2ccccc2)C1=O` (stereo not given) reads “inactive”.
On to `CCCN(CCOc1c(Cl)cc(Cl)cc1Cl)C(=O)n1ccnc1`, for which the AC50 was 13600 nM (active).
On to `COP(=S)(OC)Oc1ccc([N+](=O)[O-])cc1`, for which the call was inactive.

A short description of a further assay: CCTE_Shafer_MEA_acute_spike_number: CCTE's Neural Acute Assay for Total Number of Spikes, Shafer Lab (AID 2284008).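 As to AC50: curve fitted for decrease in spike count so AC50 reflects inhibitors.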
Conditions: not given
The procedure, abridged:
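Rat cortical cultures, DIV 13/15, 37 C. 40 min baseline rec, cpd 0.03-40 uM, 40 min post-dose rec. Band-pass 300-5000 Hz, spike threshold 8x rms; % change in spike count per well, DMSO neg ctrl, loss-of-signal fit.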
Take `CCCN(CCC)c1c([N+](=O)[O-])cc(C(F)(F)F)cc1[N+](=O)[O-]`: the AC50 was 8550 nM (active).
On to `CCC(C)(C)C(=O)OC1=C(c2ccc(Cl)cc2Cl)C(=O)OC12CCCCC2`, for which the compound was called inactive.
Take `Oc1ccc(Cl)cc1Cc1ccccc1`: the AC50 was 1070 nM (active).
Take `O=[N+]([O-])/N=C1\NCCN1Cc1ccc(Cl)nc1`: the outcome was inactive.
Consider `N#Cc1c(Cl)c(Cl)c(Cl)c(C#N)c1Cl`, for which the compound was classed as inactive.
Regarding `O=C(O)CCCOc1ccc(Cl)cc1Cl`, the outcome was inactive.
For the compound `CC[C@H](C)[C@H]1O[C@]2(C=C[C@@H]1C)C[C@@H]1C[C@@H](C/C=C(\C)[C@@H](O[C@H]3C[C@H](OC)[C@@H](O[C@H]4C[C@H](OC)[C@@H](O)[C@H](C)O4)[C@H](C)O3)[C@@H](C)/C=C/C=C3\CO[C@@H]4[C@H](O)C(C)=C[C@@H](C(=O)O1)[C@]34O)O2` (tested in a mixture with another compound), the AC50 was 4.8 nM (active).
For the compound `CCC(C)Nc1c([N+](=O)[O-])cc(C(C)(C)C)cc1[N+](=O)[O-]` (stereo not given), the outcome was inactive.
With `O=S1OCC2C(CO1)C1(Cl)C(Cl)=C(Cl)C2(Cl)C1(Cl)Cl` (stereo not given), the compound was classed as inactive.
For `Oc1cc(Cl)ccc1Oc1ccc(Cl)cc1Cl`, the AC50 is 1890 nM (active).
As for `C[C@H]1[C@H](c2ccc(Cl)cc2)SC(=O)N1C(=O)NC1CCCCC1`, the half-maximal activity concentration (AC50) is 13000 nM (active).
`CCCN(CCOc1c(Cl)cc(Cl)cc1Cl)C(=O)n1ccnc1`: the AC50 was 1260 nM (active).

The next assay can be described thus: CCTE_Shafer_MEA_acute_firing_rate_mean: CCTE's Neural Acute Assay for Mean Firing Rate, Shafer Lab (AID 2284009).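 Also: analyzed for loss of signal so actives lower firing rate relative to DMSO.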
Conditions: not given
The procedure, abridged:
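Read-out: well-mean spike rate (spikes/recording length/electrodes), % change from 40 min pre-dose baseline to 40 min with compound. Rat cortical cultures, DIV 13 or 15, 37 C; 0.03-40 uM; DMSO as negative control.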
As to `CCCN(CCC)c1c([N+](=O)[O-])cc(C(F)(F)F)cc1[N+](=O)[O-]`, the call was inactive.
For `CCC(C)(C)C(=O)OC1=C(c2ccc(Cl)cc2Cl)C(=O)OC12CCCCC2`, the call was inactive.
Regarding `Oc1ccc(Cl)cc1Cc1ccccc1`, the AC50 was 1080 nM (active).
Turning to `O=[N+]([O-])/N=C1\NCCN1Cc1ccc(Cl)nc1`, the result was inactive.
Consider `N#Cc1c(Cl)c(Cl)c(Cl)c(C#N)c1Cl`, for which the outcome was inactive.
With `O=C(O)CCCOc1ccc(Cl)cc1Cl`, the result was inactive.
With `CC[C@H](C)[C@H]1O[C@]2(C=C[C@@H]1C)C[C@@H]1C[C@@H](C/C=C(\C)[C@@H](O[C@H]3C[C@H](OC)[C@@H](O[C@H]4C[C@H](OC)[C@@H](O)[C@H](C)O4)[C@H](C)O3)[C@@H](C)/C=C/C=C3\CO[C@@H]4[C@H](O)C(C)=C[C@@H](C(=O)O1)[C@]34O)O2` (tested in a mixture with another compound), the AC50 is 4.77 nM (active).
For the compound `CCC(C)Nc1c([N+](=O)[O-])cc(C(C)(C)C)cc1[N+](=O)[O-]` (stereo not given), the call was inactive.
In the case of `O=S1OCC2C(CO1)C1(Cl)C(Cl)=C(Cl)C2(Cl)C1(Cl)Cl` (stereo not given), the call was inactive.
Regarding `Oc1cc(Cl)ccc1Oc1ccc(Cl)cc1Cl`, the AC50 is 1890 nM (active).
On the same count and under the same terms, as for `C[C@H]1[C@H](c2ccc(Cl)cc2)SC(=O)N1C(=O)NC1CCCCC1`, the figure is 13100 nM (active); as for `CCCN(CCOc1c(Cl)cc(Cl)cc1Cl)C(=O)n1ccnc1`, 1240 nM (active).
